From ChEMBL document CHEMBL2218924, “A broad activity screen in support of a chemogenomic map for kinase signalling research and drug discovery” (Biochem J, 2013)

molecular target: PAS domain-containing serine/threonine-protein kinase (Homo sapiens) (UniProt Q96RG2); settings: at 1 µM
Sequence (Q96RG2 whole entry, the tested form may be a part): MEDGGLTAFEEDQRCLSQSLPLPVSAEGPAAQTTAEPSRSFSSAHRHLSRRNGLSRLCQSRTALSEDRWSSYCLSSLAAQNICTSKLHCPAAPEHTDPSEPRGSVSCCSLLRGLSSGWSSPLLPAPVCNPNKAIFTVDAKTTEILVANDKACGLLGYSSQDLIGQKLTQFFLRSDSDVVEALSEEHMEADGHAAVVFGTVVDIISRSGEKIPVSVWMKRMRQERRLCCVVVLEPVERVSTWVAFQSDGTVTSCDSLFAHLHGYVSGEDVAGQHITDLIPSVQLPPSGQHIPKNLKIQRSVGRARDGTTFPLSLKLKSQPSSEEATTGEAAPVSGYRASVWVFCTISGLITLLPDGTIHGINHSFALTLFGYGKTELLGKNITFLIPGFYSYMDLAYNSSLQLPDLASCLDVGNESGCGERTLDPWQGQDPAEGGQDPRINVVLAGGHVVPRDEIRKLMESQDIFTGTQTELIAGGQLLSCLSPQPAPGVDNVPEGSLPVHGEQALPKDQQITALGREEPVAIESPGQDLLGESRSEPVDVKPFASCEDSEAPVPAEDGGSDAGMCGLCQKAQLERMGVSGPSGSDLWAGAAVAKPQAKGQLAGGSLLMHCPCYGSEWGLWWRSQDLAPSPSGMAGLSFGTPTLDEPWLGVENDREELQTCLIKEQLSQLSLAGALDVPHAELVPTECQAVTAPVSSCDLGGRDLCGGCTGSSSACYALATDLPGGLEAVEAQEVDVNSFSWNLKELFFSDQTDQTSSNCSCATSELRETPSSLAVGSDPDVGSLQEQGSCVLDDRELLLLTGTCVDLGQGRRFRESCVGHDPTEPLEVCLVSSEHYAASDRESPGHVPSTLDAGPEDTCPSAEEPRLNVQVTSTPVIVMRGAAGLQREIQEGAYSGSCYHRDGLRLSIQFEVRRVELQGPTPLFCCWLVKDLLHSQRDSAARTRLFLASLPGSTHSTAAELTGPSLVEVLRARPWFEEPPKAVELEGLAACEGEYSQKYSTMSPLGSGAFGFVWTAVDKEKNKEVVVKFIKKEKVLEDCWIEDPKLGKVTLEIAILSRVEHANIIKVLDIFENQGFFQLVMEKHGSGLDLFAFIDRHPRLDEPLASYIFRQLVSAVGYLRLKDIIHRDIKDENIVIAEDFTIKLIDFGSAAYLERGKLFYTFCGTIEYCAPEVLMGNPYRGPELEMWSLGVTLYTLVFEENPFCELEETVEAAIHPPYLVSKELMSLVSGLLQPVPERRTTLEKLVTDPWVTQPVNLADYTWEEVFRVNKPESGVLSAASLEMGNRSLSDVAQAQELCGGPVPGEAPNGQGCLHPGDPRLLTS

Compound | residual activity
c1ccc(-c2cnc(Nc3ccc(OCCN4CCCC4)cc3)s2)cc1 | 81%
Cc1ccc(NC2=CC(=O)c3sc(C)nc3C2=O)cc1 | 81%
O=C1C(Cl)=C(N2C(=O)CCC2=O)C(=O)c2ccccc21 | 100%
N#C/C(=C(\N)Sc1ccc(N)cc1)c1ccccc1C(F)(F)F | 122%
Nc1ccc2ncnc(NCCc3ccc(Oc4ccccc4)cc3)c2c1 | 107%
COc1ccc(OC)c2c(=S)c3ccccc3[nH]c12 | 108%
CCOc1cc2ncnc(Nc3cccc(Br)c3)c2cc1OCC | 79%
Cn1c2ccccc2c2c3c(c4c5ccccc5n(CCC#N)c4c21)CNC3=O | 93%
N#Cc1cnc2cnc(NCc3cccnc3)cc2c1Nc1ccc(F)c(Cl)c1 | 80%
Oc1ccc(Nc2nc(-c3ccc(Cl)cc3)cs2)cc1 | 147%
Cc1nc(-c2ccccc2)c(-c2ccncc2)o1 | 128%
CO[C@@H]1[C@H](N(C)C(=O)c2ccccc2)C[C@H]2O[C@]1(C)n1c3ccccc3c3c4c(c5c6ccccc6n2c5c31)C(=O)NC4 | 85%
CCCCc1c(-c2ccc(OC)cc2)[nH]c2nccnc12 | 102%
CC[n+]1c(/C=C/N(C)c2ccccc2)n(-c2ccccc2)c2ccc(-c3nc4ccccc4s3)cc21 | 80%
O=Nc1c(-c2c(O)[nH]c3ccccc23)[nH]c2ccccc12 | 112%
COc1ccc(CNc2nc(N(CCO)CCO)nc3c2ncn3C(C)C)cc1 | 117%
CC(=O)O/N=C1\C(=C2\C(=O)Nc3cc(Br)ccc32)Nc2ccccc21 | 93%
CCN(CC)C(=O)c1ccc(Nc2nc(OCC3CCCCC3)c3nc[nH]c3n2)cc1 | 135%
O=S(=O)(c1cccc2cnccc12)N1CCCNCC1 | 83%
COc1ccc(C(=O)Nc2sc3c(c2C(N)=O)CCCC3)cc1OC | 95%
